Screens from PubChem BioAssay.
An excerpt weighted towards active compounds, which were near 10% of everything screened.
JMJD2A Tudor – blocks the human JMJD2A Tudor domain | AlphaScreen JMJD2A-Tudor / H3K4me3 peptide binding | Potency, µM (highest dose often 114 µM), hits mostly inhibitors | AID 504339 | actives 4.4% (n = 390,000); further: nearly all actives have a fitted effect of over 50% in size
GLS inhibitor – blocks human kidney-isoform glutaminase activity | O94925 | GLS enzymatic activity, qHTS titration | Potency, µM (top dose mostly 45.5 µM), most hits filed as inhibitors | actives 0.21% (n = 410,000)
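Assay buffer: 45 mM KH2PO4 pH 8.2, 0.02% Tween-20. hKGA acts on L-glutamine (1 mM solution added); product glutamate is reported by an oxidase/peroxidase Amplex Red coupling, with fluorescence taken at baseline and 30 min.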
HP1b binding inh – blocks HP1-beta chromodomain binding to methylated histone tails. AlphaScreen HP1-beta / biotin-H3K9me3 peptide binding. Potency, µM (top dose mostly 114 µM), usual class: inhibitors. actives 0.56% (n = 390,000); further: nearly all actives have a fitted effect of over 70% in size
Target sequence (P83916 whole entry, looked up): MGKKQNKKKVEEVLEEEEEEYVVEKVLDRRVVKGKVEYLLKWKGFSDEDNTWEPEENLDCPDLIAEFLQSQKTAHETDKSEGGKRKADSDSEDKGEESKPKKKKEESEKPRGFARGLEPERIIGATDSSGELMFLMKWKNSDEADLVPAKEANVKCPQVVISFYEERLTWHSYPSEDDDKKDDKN
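AlphaScreen: HP1-beta (50 nM) preformed 30 min with biotin-H3(1-18)K9me3 peptide (50 nM) in PBS pH 7.4, 0.01% Tween-20. Compound added for 30 min at RT, then streptavidin donor/nickel chelate acceptor beads (10 ug/mL) for 30 min.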
BAZ2B block – blocks human BAZ2B | AlphaScreen BAZ2B-H3K14Ac peptide displacement | Potency, µM (highest dose often 114 µM), hits mostly inhibitors | Q9UIF8 | actives 4.4% (n = 360,000) | AID 504333; further: nearly all actives have a fitted effect of over 60% in size
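AlphaScreen displacement of biotin-H3(5-23)K14Ac peptide (50 nM final) from BAZ2B (50 nM final) in PBS pH 7.4, 0.01% Tween-20; complex preformed 30 min RT, then compounds (top 110 uM) 30 min RT, beads 20 min dark.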
G9a inh – G9a (human) methyltransferase inhibition. Q96KQ7. G9a H3K9 monomethylation, AlphaScreen, 2 h. Potency, µM (series often up to 102 µM), hits mostly inhibitors. actives 8.8% (n = 350,000). AID 504332; further: nearly all actives have a fitted effect of over 75% in size
Target sequence (Q96KQ7 913-1193 limits assumed): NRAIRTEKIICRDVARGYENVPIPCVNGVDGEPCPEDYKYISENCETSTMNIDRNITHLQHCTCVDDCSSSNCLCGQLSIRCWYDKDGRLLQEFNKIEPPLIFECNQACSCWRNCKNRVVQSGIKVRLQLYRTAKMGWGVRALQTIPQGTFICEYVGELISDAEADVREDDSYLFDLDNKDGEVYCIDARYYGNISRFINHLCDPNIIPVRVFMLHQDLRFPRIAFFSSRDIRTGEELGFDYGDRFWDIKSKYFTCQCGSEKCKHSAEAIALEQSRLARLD
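Compounds were preincubated with 20 nM G9a for 15 min, after which biotinylated H3K9 peptide (500 nM) and SAM (20 uM) started a 2 h room-temperature reaction. Monomethylated product was quantified by antibody-based AlphaScreen chemiluminescence.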
Hits are given with their value; n = inactive; u = inconclusive; x = not tested or not shown; [ ] = remark or other dose. The call rests on the fitted dose curve; in most records, active means well fitted curve in the direction sought with a large enough effect; inconclusive means small, poorly fitted or top-dose-only effect, or another doubt; inactive means no such curve, though single readings can be large; an effect the other way counts as inactive or inconclusive.

SMILES | JMJD2A Tudor | GLS inhibitor | HP1b binding inh | BAZ2B block | G9a inh
COc1cc(/C=C(\CC(=O)O)c2nc3ccccc3s2)cc(OC)c1O | 16µM | u | n | n | 14µM
COc1ccccc1NC(=O)c1ccc(NC(=O)CSc2nncn2C)cc1 | n | n | n | n | 11.2µM
N#CC1=C(N)OC2=C(CCc3ccccc32)C1c1ccccc1Cl (configuration not stated) | u | n | n | u | n
COc1cccc(CNC(=S)Nc2cccc(Cl)c2C)c1 | n | n | n | n | n
COC1(OC)C(=N/O)/C(=N\O)CCC1O (configuration not stated) | n | n | n | u | 11.2µM
CC1CCN(C(=O)COc2ccc(Nc3ccccc3)cc2)CC1 | u | u | n | n | 50µM
Nc1c2c(nc3cccc(Cl)c13)N(c1ccccc1)CC2 | n | n | n | n | n
CCCCn1c(=O)[nH]c(=O)c2c1nc(CN1C(=O)c3ccccc3S1(=O)=O)n2CCC | n | n | n | n | n
NS(=O)(=O)c1ccc(Nc2nc3ccccc3nc2NS(=O)(=O)c2cccc([N+](=O)[O-])c2)cc1 | u | n | n | u | 32µM
O=C1N/C(=C/c2ccc(N3CCCC3)cc2)C(=O)N1c1ccccc1 | n | n | n | n | n
CC(C)(C)c1ccc(C(=O)OCC(=O)NCc2ccco2)cc1 | n | n | n | n | n[12.7 µM]
CCOc1ccc(C2C(C#N)=C(N)Oc3cc(C)n(CCN4CCOCC4)c(=O)c32)cc1OCC (configuration not stated) | n | n | n | n | n
COc1cnc(SCc2ccc(Cl)cc2)nc1Cl | n | n | n | n | n[12.7 µM]
CCC1CCCCN1S(=O)(=O)c1ccc([N+](=O)[O-])cc1 (configuration not stated) | n | n | n | u | 71µM
COCCNc1c2c(nc3ccccc13)CCC2 | n | n | n | n | n
Cc1nn2c(C)c(C(=O)Nc3ccccc3)cnc2c1C#N | n | n | n | n | 15.8µM
Cc1cc(C)c(/C=N/NC(=O)c2nnn(-c3nonc3N)c2CN2CCC(C)CC2)c(C)c1 | n | n | n | n | u
CN1CCC(N(C)C(=O)CNC(=O)c2ccc(C(C)(C)C)cc2)CC1 | n | n | n | n | n
Cc1ccccc1NC(=O)c1sc2nc3c(c(-c4ccco4)c2c1N)CCC3 | n[11.4 µM] | n | n | n | 40µM
N#C/C(=C\c1c(N2CCC(C(N)=O)CC2)nc2ccccn2c1=O)C(=O)NCc1ccco1 | n | n | n | n | n
CCOC(=O)c1sc(N2C(=O)C(O)=C(C(=O)c3ccc(C)o3)C2c2cccc([N+](=O)[O-])c2)nc1C (configuration not stated) | u | n | n | u | 44.7µM
CCCNC(=O)CSc1c(CCC)cnc2c1c(=O)n(C)c(=O)n2C | n | u | n | n | n
CCOC(=O)c1c(NC(=O)CSc2nnc(N)s2)sc(C)c1-c1ccc(C)cc1 | u | n | n | n | 40µM
CCN1C(=O)/C(=C\N2CCCc3ccccc32)SC1=S | n | n | n | n | n[12.7 µM]
Cc1ccc(OCC(=O)N/N=C\c2c(C)[nH]n(-c3ccccc3)c2=O)c([N+](=O)[O-])c1 | u | n | n | u | u
SMILES | JMJD2A Tudor | GLS inhibitor | HP1b binding inh | BAZ2B block | G9a inh
Cc1ccccc1-n1ncc2c([N+](=O)[O-])cc([N+](=O)[O-])cc21 | 56µM | n | 40µM | 32µM | u
COCCn1c(SCCN2CCCCC2)nc2ccccc2c1=O | 2.24µM | n | u | u | u
O=C(Oc1ccc(Cl)c2cccnc12)N1CCOCC1 | n | n | n | n | n
COc1cc(C(=O)NC(=S)Nc2ccc(Cl)c(C(=O)O)c2)cc(OC)c1OC | n | n | n | n | x
COCCN(C(C)=O)c1nnc(-c2ccccn2)s1 | n | n | n | 56µM | n
COc1ccc(C(=O)Nc2ccnn2C2CCN(Cc3ccccn3)CC2)cc1 | n | n | n | n | 50µM
CC(C)(Sc1cc(C(C)(C)C)c(O)c(C(C)(C)C)c1)Sc1cc(C(C)(C)C)c(O)c(C(C)(C)C)c1 | n | n | n | n | n
COc1ccc(N2CCN(S(=O)(=O)c3c(C)nc4sc(C)cn4c3=O)CC2)cc1 | n | n | n | n | u
CC(C)c1ccc2oc(=O)cc(CN3CCCCC3)c2c1 | n | n | n | n | 71µM
CC1CCCCN1CCCNC(=O)c1nn(C)c2c1CSc1ccccc1-2 (configuration not stated) | n | n | n | n | n
Cc1cc(-c2ccc(/C=N/n3cnnc3)o2)c(C)c([N+](=O)[O-])c1 | u | n | n | n | 40µM
CCCc1cc(-c2[nH]ncc2-c2ccc3c(c2)OCCCO3)c(O)cc1O | 40µM | n | n | u | n[12.7 µM]
CC#C[C@@]1(O)CC[C@H]2[C@@H]3CCC4=CC(=O)CCC4=C3[C@H](c3ccc(N(C)C)cc3)C[C@]21C | x | x | x | x | 5µM
COc1ccc(CCNC(=O)CN2C(=O)c3cccc4cccc(c34)C2=O)cc1OC | n | n | n | n | x
COc1ccc(CC(=O)N2CCN(c3ccccc3F)CC2)cc1OC | n | n | n | n | n
O=C(COC(=O)/C=C/c1ccco1)Nc1ncc(Cl)cc1Cl | u | n | n | 50µM | u
